Source: PubChem
HCMV inh: qHTS Assay for inhibitors of the human cytomegalovirus (HCMV). HFF cells, HCMV-luciferase reporter, 72 h; hits give low values. 410,000 tested, 4.5% active. activity change, negative = inhibition, % at 57.5 µM. AID 1259415, 2018; in the data active means activity change below about -60%; inconclusive means no clear call, values can overlap the other calls; inactive means above about -39%
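Two compound doses tested in HFFs infected with HCMV-luciferase, MOI 1 PFU/cell, 72 h at 37C. Lysate luminescence read with OneGlo; data normalized against buffer-only and 10uM Salinomycin inhibitor controls.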
MARV entry inh: qHTS for inhibitors of binding or entry into cells for Marburg Virus | Marburg virus pseudotyped entry inhibition, cell reporter | Potency, µM (highest dose often 37.8 µM), actives largely listed as inhibitors | 300,000 tested, 1.8% active | AID 540276, 2011; calls by dose curve; tested in HEK293 cells
FMDV inh: High Throughput Screening for Foot and Mouth Disease Virus Antivirals | Potency, µM (top dose mostly 57.9 µM), hits mostly inhibitors | AID 1159524, 2015 | 410,000 tested, 1.2% active | FMDV antiviral cell-based qHTS; calls by dose curve; tested in HEK293T cells; further: read-out not given here; nearly all actives have a fitted effect of over 45% in size
Lassa entry inh: qHTS for Inhibitors of binding or entry into cells for Lassa Virus; 300,000 tested, 1.2% active; Lassa virus pseudotype entry inhibition, cell reporter; Potency, µM (top dose mostly 37.9 µM), actives largely listed as inhibitors; calls by dose curve; tested in HEK293 cells; further: nearly all actives have a fitted effect of over 50% in size
HCV inh: qHTS Assay for Inhibitors of Hepatitis C Virus (HCV). 340,000 tested, 3.4% active. Potency, µM (series often up to 41.8 µM), actives largely listed as inhibitors. Huh7.5.1 HCVcc-Cre infection, luciferase reporter, 44 h; active means well fitted inhibition curve with a large enough effect; inconclusive means small, poorly fitted or top-dose-only effect, or another doubt; inactive means no such curve, though single readings can be large or run the other way
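Cells (1,000/well) were plated 4 h before compound, then infected with HCVcc-Cre virus (~0.5 moi). After 44 h further culture, infection was read as luciferase luminescence following a 15 min substrate incubation at room temperature.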
Numbers stand for hits; i = inactive; ? = inconclusive; nt = not tested or not shown; + = active, no number; ! = not active in a repeat. Sampled rows, rich in hits. Any-hit rate of the full collection: about 7.9%.

SMILES | HCMV inh | MARV entry inh | FMDV inh | Lassa entry inh | HCV inh
COc1ccc(-c2nn(-c3ccccc3)cc2/C=N/N=C(N)N)cc1OC | ? | 10µM | ? | ? | ?
CN(C)CCN(C(=O)c1ccc2ccccc2c1)c1nc2ccc(Br)cc2s1 | i | nt | i | nt | i
CCOc1ccc(C(=O)C(CN2CCOCC2)c2ccccc2)cc1 (stereo not given) | -99 | 6.5µM | ? | 26µM | ?
O=C(O)CSCC(=O)Nc1ccc(Cl)cc1C(F)(F)F | i | i | i | i | i
CCn1c(=NC(=O)c2ccc(N3C(=O)CCC3=O)cc2)sc2c(OC)ccc(OC)c21 | i | i | ? | nt | 14.1µM
CCOC(=O)c1cc2c(=O)n3ccccc3nc2n(CC2CCCO2)c1=NC(=O)c1ccc(OC)cc1OC (stereo not given) | i | ? | i | i | nt
N#C/C(=C/c1ccc([N+](=O)[O-])cc1)C(=O)Nc1ccccc1O | i | ? | i | i | i
CCCCCCCN1CCN=C1N(C)C | i | nt | i | nt | i
O=[N+]([O-])c1cc(Cl)c2cccnc2c1O | -74 | ? | i | i | i
O=C(/C=C/c1cccc([N+](=O)[O-])c1)NC(=S)Nc1cccc(NC(=O)c2ccccc2Cl)c1 | -74 | ? | ? | ? | i
CN(C)c1cccc(CNc2nccc3[nH]c(-c4ccc(F)c(F)c4)nc23)c1 | i | nt | nt | nt | nt
COc1cc(C=C(c2nc3ccccc3s2)c2nc3ccccc3s2)ccc1O | ? | ? | i | i | ?
Cc1cnc(NC(=O)CSc2ccc(Cl)cc2)s1 | i | i | i | i | i
COc1cccc(-n2c(/C=C/c3ccccn3)nc3ccccc3c2=O)c1 | ? | ? | i | ? | i
Cc1ccccc1-n1cc[nH]c1=S | i | i | i | i | i
Cc1ccc(C)c(N2CCN(C(=O)CCS(=O)(=O)c3ccc4c(c3)CC(=O)N4C)CC2)c1 | i | nt | i | i | nt
COc1cc(OC)c(NC(=O)NCCn2nnc3cc(S(=O)(=O)N(C)C)ccc32)cc1Cl | i | nt | i | i | nt
COc1ccc(C2=C(C)C(=O)N(Cc3ccc(C(=O)Nc4cc(C)ccc4C)cc3)S2(=O)=O)cc1 | i | nt | ? | ? | nt
Cc1ccc2oc(-c3cc(NC(=O)Cc4ccccc4)ccc3Cl)nc2c1 | i | i | i | ? | nt
Cc1c(C)c2cccnc2c2ncccc12 | nt | nt | ? | nt | 3.2µM
O=C(c1ccc(COc2ccccc2Cl)o1)N1CCN(c2ccccc2)CC1 | i | nt | i | nt | ?
Cc1ccc(S(=O)(=O)N2[C@@H](c3cccc(Cl)c3)C(C(=O)OC(C)(C)C)=CC[C@H]2c2cccc(Cl)c2)cc1 | i | nt | ? | nt | nt
CCS(=O)(=O)N1CCN=C1SCc1cccc(F)c1 | -60 | nt | i | nt | i
O=C(CSc1nc2ccc([N+](=O)[O-])cc2[nH]1)NC1CCCCC1 | i | ? | ? | i | i
O=C(Nc1ccc(NC(=S)NC(=O)c2cccs2)cc1)c1ccco1 | -86.8 | ? | i | i | i
SMILES | HCMV inh | MARV entry inh | FMDV inh | Lassa entry inh | HCV inh
Cc1c(Cl)cccc1NC(=O)Nc1ccn(C)n1 | i | ? | i | ? | i
Cc1oc(-c2ccc(Cl)cc2)nc1CS(=O)CC(=O)NCc1ccc(Cl)cc1 (stereo not given) | i | ? | i | i | nt
COc1ccc(/C=N/N2CCOCC2)cc1OCc1ccccc1 | ? | i | i | i | i
COc1ccc(C2C(C#N)=C(N)Oc3cc4c(cc32)OCO4)cc1 (stereo not given) | i | 5.8µM | nt | ? | i
C=CCN=C1S/C(=C\c2ccc(Cl)cc2)C(=O)N1CC=C | -84 | i | i | i | i
COc1ccc(C(C[N+](=O)[O-])C2(c3ccc(OC)c(OC)c3)C(=O)c3ccccc3C2=O)cc1 (stereo not given) | nt | 11µM | i | 16µM | ?
CCOc1ccc(C(=O)C2CCN(CC(=O)Nc3ccccc3N3CCOCC3)CC2)cc1 | ? | ? | i | 18µM | ?
O=C(Cn1c(=O)ccn(Cc2ccccc2)c1=O)Nc1cccc(S(=O)(=O)N2CCOCC2)c1 | i | i | i | i | i
CC(C)Cn1c(N)c(C(=O)COC(=O)C2CCCCC2)c(=O)n(C)c1=O | i | i | ? | i | ?
CCCCCSc1nnc2c(n1)OC(c1ccc(C)s1)N(C(C)=O)c1ccccc1-2 (stereo not given) | ? | ? | i | i | nt
CCN(CC)c1ccc(N=Cc2ccc([N+](=O)[O-])o2)cc1 | i | ? | i | ? | 13µM
CCCC(=O)NC(=S)Nc1ccc(Cl)cn1 | -68.9 | ? | i | ? | i
COc1ccc(NC(=O)COc2cc(O)c3c(c2)OC(C)(C)CC3=O)cc1 | i | nt | i | nt | 2.82µM
COc1ccc(N2CCN(C(=O)c3cnn(-c4ccc(F)cc4)c3-n3cccc3)CC2)cc1 | i | nt | i | ? | nt
CCN(CC)CCN1C(=O)/C(=C\c2ccc(Cl)c([N+](=O)[O-])c2)SC1=Nc1ccc(OC)cc1 | -99.1 | ? | 25.1µM | ? | ?
CC(=O)c1ccc(N2CCN(c3nc4c(S(=O)(=O)c5ccc(C)c(C)c5)nnn4c4ccc(Cl)cc34)CC2)cc1 | i | i | i | nt | nt
Cc1ccc(-c2cn3c(n2)sc2cc(C(=O)NC4CCCc5ccccc54)ccc23)cc1 (stereo not given) | nt | nt | i | i | nt
CCCCCc1ccc(-c2cn(Cc3ccc(C(=O)c4ccccc4)cc3)nn2)cc1 | i | nt | i | nt | i
O=C(CC(C(=O)c1ccccc1)c1ccccc1)c1ccccc1 (stereo not given) | i | ? | i | ? | i
Cn1c(CNc2cccc(Cl)c2)nnc1SCC(=O)OC1CCCCC1 | -79.9 | i | i | i | i
COc1ccc(N2C(=O)CC(Sc3ncn[nH]3)C2=O)c(OC)c1 (stereo not given) | -98.2 | i | i | i | 15.8µM
CC(=O)[O][Hg][c]1ccccc1 | nt | nt | 4.5µM | nt | nt
CC(c1ccccc1C(O)(c1ccccc1)c1ccccc1)N(C)C (stereo not given) | -69 | i | i | i | i
COc1cc(/C=C/C(=O)c2c(O)n(CCc3ccccc3)c(=O)[nH]c2=O)ccc1O | -97.4 | ? | i | ? | i
Cc1cccc(NC(=S)N2CCN(S(=O)(=O)c3cccc(F)c3)CC2)c1 | i | ? | i | i | 6.31µM
COc1ccccc1-n1c(/C=C/c2c(C)n(C)c3ccccc23)nc2ccccc2c1=O | -85.1 | nt | ? | ? | nt
Cc1cc(C)c2c(-n3cccc3)c(C(=O)NCCc3ccccc3)sc2n1 | ? | i | i | i | nt
